The entries come from a sample that favours hits as a whole.
IMPase inh – membrane-permeable compound that blocks inositol monophosphatase; P97697; CHO-M1 cells, IP1 accumulation, HTRF TR-FRET ratio; inhibition (IP1 accumulation), % at 46.1 µM; 120,000 tested, under 10 active; active = well fitted curve in the direction sought with a large enough effect in the signal ratio, not every such curve was filed as active; inconclusive = small, poorly fitted or top-dose-only effect, or a change in a side signal; inactive = no such curve, though single readings can be large or run the other way; the % refers to the signal ratio;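 also: cells stimulated with carbachol in lithium chloride buffer; plate controls were DMSO basal wells for no effect and reference inhibitor wells for full effect; higher means more IMPase inhibition seen as more IP1 and lower FRET ratio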
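Elevated IP1 in lysates lowers TR-FRET signal (665/620 ratio and 620 channel reported). Cells were CHO-M1, given carbachol (50 uM as added) plus 50mM LiCl, pH 7.4, 30 min, 37C; compounds titrated up to 46 uM; AC50 by Hill equation.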
IMPase Li cell – membrane-permeable IMPase blocker, potentiated with lithium; 0.35% of 210,000 active; AID 1457; CHO-M1 cells, IP1 TR-FRET (IP-One), carbachol + lithium; Potency, µM (highest dose often 59.4 µM), inactives show top-dose activity, negative = IMPase inhibition, hits mostly inhibitors;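 also: IP1 builds up when IMPase is blocked and the TR-FRET signal falls; potency is read from the fitted curve at half-maximal effect; plate controls were basal vehicle for no effect and high inhibitor control for full effect; nearly all actives have a fitted effect of over 50% in size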
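Lithium-sensitised IP1 accumulation assay; M1-expressing CHO cells treated 30 min at 37C with compound. Competitive antibody detection by time-resolved FRET followed a 10 min room-temperature lysis step.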
12-hLO inh – inhibitors of human 12-lipoxygenase (ALOX12) | P18054 | purified 12-hLO, xylenol orange hydroperoxide absorbance | Potency, µM (doses to about 57.1 µM), without a hit: at the highest dose activity change, negative = inhibition, most hits filed as inhibitors | 0.12% of 150,000 active; also: potency is read from the fitted curve at half-maximal effect; nearly all actives have a fitted effect of over 55% in size
Target sequence (P18054 whole entry, looked up): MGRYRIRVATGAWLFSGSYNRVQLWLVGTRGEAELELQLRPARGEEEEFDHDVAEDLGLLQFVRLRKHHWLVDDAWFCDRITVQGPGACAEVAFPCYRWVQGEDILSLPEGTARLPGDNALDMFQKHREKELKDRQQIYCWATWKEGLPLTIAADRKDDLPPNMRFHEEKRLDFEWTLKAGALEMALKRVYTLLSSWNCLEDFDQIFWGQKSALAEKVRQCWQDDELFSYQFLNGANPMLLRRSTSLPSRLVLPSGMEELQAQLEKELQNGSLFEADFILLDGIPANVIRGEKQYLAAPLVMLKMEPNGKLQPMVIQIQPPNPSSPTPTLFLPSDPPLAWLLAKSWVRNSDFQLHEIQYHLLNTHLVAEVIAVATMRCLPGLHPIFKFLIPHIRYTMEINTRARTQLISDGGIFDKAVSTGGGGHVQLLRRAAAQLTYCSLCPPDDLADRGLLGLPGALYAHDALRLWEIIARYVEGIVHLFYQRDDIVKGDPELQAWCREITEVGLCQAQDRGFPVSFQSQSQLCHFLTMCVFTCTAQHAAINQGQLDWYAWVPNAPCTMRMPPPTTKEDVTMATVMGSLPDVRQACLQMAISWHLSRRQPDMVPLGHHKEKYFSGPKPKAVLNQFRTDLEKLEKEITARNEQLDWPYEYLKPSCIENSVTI
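Purified human 12hLO (150 nM), preincubated 15 min with compound, then 40 uM arachidonic acid for 30 min, room temperature, Hepes pH 7.0 with 0.01% Triton X-100. Hydroperoxide detected by ferrous iron/xylenol orange; 573/405 nm absorbance ratio gives reaction progress.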
PNC assembly inh – blocks assembly of the perinucleolar compartment; PC3M PTB-GFP, PNC prevalence imaging, 16 h; active compounds read low; activity change (PNC), negative = inhibition, % at 10 µM; 3.1% of 140,000 active; AID 2417;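 active = readout at or below -70, meaning at least 70% loss of cells showing the perinucleolar compartment, a nuclear body marking cancer cells; inconclusive = readout between -30 and a set limit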;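 also: plate controls were DMSO wells for no effect and camptothecin positive control wells for full effect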
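PC3M cells stably expressing PTB-GFP, 750–1000 cells/well, treated 16 h at 37 °C with compound (23 nl of library stock), in duplicate. After paraformaldehyde fixation and Hoechst stain, imaged at 20x; PNC prevalence scored by image analysis.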
* = called active by the depositor; u = inconclusive; x = not tested or not shown; ! = not active in a repeat; [ ] = dose if it differs, or a comment. Unless noted, calls follow the shape of the dose curve; as a rule, active = well fitted curve in the direction sought with a large enough effect; inconclusive = small, poorly fitted or top-dose-only effect, or another doubt; inactive = no such curve, though single readings can be large; an effect the other way counts as inactive or inconclusive. Unless noted, % is scaled to controls: 0 for no effect and ±100 for the full control effect.

SMILES	IMPase inh	IMPase Li cell	12-hLO inh	PNC assembly inh
CC(=O)C1=C(C)NC(SCC(=O)c2ccccc2)=C(C#N)C1CC(C)C (stereo unspecified)	u	10µM*	-22%	6
COc1ccccc1N1CCN(/N=C/c2c(C)nn(-c3ccccc3)c2C)CC1	5	7%	-2%	-84*
O=C(Nc1nccs1)c1ccccc1[N+](=O)[O-]	-1	-7%	1%	-15
COC(=O)C1=C(C)N(CCc2ccc(OC)c(OC)c2)C(=O)C1	-3	-8%[38.3 µM]	-6%	-22
O=C(O)CCn1nnc(-c2cccs2)n1	-18	-5%[38.3 µM]	3%	-105*
COc1cccc2sc(Nc3nc(-c4cc5ccccc5oc4=O)cs3)nc12	9	11%	-3%	-84*
Cc1ccc2nc(NC(=O)CN(C)S(=O)(=O)c3cccc4nsnc34)sc2c1	0	5%[38.3 µM]	-2%	-122*
COCCc1ccc(OC[C@H](O)CNC(C)C)cc1	2[20.6 µM]	-1%	-2%[25.6 µM]	x
Cc1cc(C(=O)N/N=C2\CC(=O)CC(C)(C)C2)c(C)n1-c1ccc(F)cc1	x	-1%	-6%	47
CN1CCN(C2=C(Cl)C(=O)N(CCc3ccccc3)C2=O)CC1	9	12%	-1%	2
Cc1ccc(S(=O)(=O)COCCN2CCN(S(=O)(=O)c3ccc(C)cc3)CCC2=O)cc1	x	0%	-1%[0.00818 µM]	x
CCCCn1c(-c2csc(C(C)C)c2)n[nH]c1=S	x	9%	u	-109*
CCCCOc1ccc(CN2CCC(O)CC2)cc1	13	39%[38.3 µM]	3%	-100*
CCC(C)NC(=O)CCNS(=O)(=O)c1ccc(Br)cc1 (stereo unspecified)	-2	20%[38.3 µM]	2%	-90*
COC(=O)c1cn(Cc2ccccc2C)nn1	x	-3%	3%	0
CN1/C(=C\C(=O)c2cccc(S(=O)(=O)N3CCCCC3)c2)C(C)(C)c2ccccc21	x	3%	-1%	-88*
COC(=O)NC1CSCC1OC(=O)CN1C(=O)c2ccccc2C1=O (stereo unspecified)	-2	20%[38.3 µM]	5%	-85*
O=C(Nc1nc(-c2cc3ccccc3oc2=O)cs1)c1ccc(Br)o1	-3	17%[38.3 µM]	20µM*	u
C/C(N)=C(/C#N)C(=O)CSc1nc2ccccc2c(=O)n1-c1ccc(C)c(Cl)c1	4	11µM*	-3%	29
O=C(Cn1ccc([N+](=O)[O-])n1)Nc1nccs1	x	-3%	1%	17
O=C(CCCCCN1C(=O)c2ccccc2C1=O)Nc1ccc(F)cc1	4	15%	4%	-100*
Cc1ccc(-c2cc(C(=O)NN3CCOCC3)c3cc(Br)ccc3n2)o1	x	-12%	x	x
O=C(NCCCN1CCN(c2ccccc2)CC1)c1nnc(Cc2c(F)cccc2Cl)o1	9	x	x	x
Cc1ccc(OCC(O)Cn2c(NCCc3ccccc3)nc3c2c(=O)[nH]c(=O)n3C)cc1 (stereo unspecified)	2	5%	-1%	6
Cc1sc2ncnc(Sc3ccccc3C(=O)O)c2c1C	x	4.5µM*	x	x
SMILES	IMPase inh	IMPase Li cell	12-hLO inh	PNC assembly inh
O=C(CCSc1ccccc1)N1CCN(C(=O)c2ccco2)CC1	-4	21%[38.3 µM]	5%	-91*
COc1cc2nc(=S)n3[nH]c(CCn4nc(C)cc4C)nc3c2cc1OC	u	10µM*	-19%	-27
COC(=O)[C@@]1(Cc2ccccc2)[C@H]2c3cc(C(=O)N(C)C)n(Cc4ccsc4Br)c3C[C@H]2CN1C(=O)c1ccccc1	x	10%	-1%	x
CCc1cc(C(=O)OC)c(NC(=O)CCCC(=O)O)s1	-2	-10%[38.3 µM]	0%	57
O=C(CN1CC(=O)Oc2ccccc21)NCc1ccco1	9	6%[38.3 µM]	-29%	-20
COc1ccccc1NS(=O)(=O)c1cc(NC(=O)CNC(=O)c2ccc(C)s2)ccc1Cl	x	4%	-4%	18
CC(NC(=O)Nc1ccc(O)cc1)(C(F)(F)F)C(F)(F)F	9	4%	-7%	-100*
O=c1oc2cc(O)c(Cl)cc2c2ccccc12	x	7.1µM*	-1%	-6
Cc1cccc(NC(NC(=O)Cc2ccccc2)C(Cl)(Cl)Cl)c1 (stereo unspecified)	14	14%	0%	u
Cc1noc(C)c1CSc1nc2[nH]ncc2c(=O)n1-c1ccccc1	11	8%	0%	-100*
O=C(C1=C(O)C(=O)N(CCN2CCOCC2)C1c1cccnc1)c1cc2ccccc2o1 (stereo unspecified)	-28	10µM*	-7%	-16
Cc1cccc(OCCn2c(=S)[nH]c3ccccc32)c1	-5	16%	28µM*	u
Cc1ccc(NC2=NCC(=O)N2Cc2ccc3c(c2)OCO3)c(C)c1	-7	12%[38.3 µM]	-2%	-100*
COC(=O)[C@@H](NC(=O)N1CCc2nc(COc3ccccc3)c3c(c2C1)CO[C@@H](C)C3)C(C)C	x	-3%	0%[11.4 µM]	x
c1ccc(C2=NN[C@@H]3c4ccccc4-c4ccccc4N3C2)cc1	x	-7%	-10%[11.4 µM]	x
COc1cc2ccc(=O)oc2cc1O	-26	10µM*!	-4%	x
O=S(=O)(c1ccc(F)cc1)n1ccc2cccnc21	-5	5%	6%	-100*
CCN(CC)c1ccc2cc(-c3nc4ccccc4[nH]3)c(=O)oc2c1	-2	4%	2%	-104*
CCOc1ccc(NC(=O)Nc2cc(-c3ccccc3)sc2C(=O)OC)cc1	-2	11%	-2%	u
CCN(CC)c1ccc(S(=O)(=O)N2CCOCC2)cc1NC(=O)c1cc(=O)c2ccccc2o1	x	33%	x	x
CCOc1ccccc1NC(=O)CN(c1ccc(C)cc1)S(=O)(=O)c1c(C)noc1C	14	42%[38.3 µM]	-11%	-132*
CC(=O)N(C)c1ccc(NC(=O)c2ccco2)cc1	-8	10%[38.3 µM]	0%	23
CC(=O)NCCc1ccc(S(=O)(=O)Nc2cccnc2)cc1	7	0%	4%	-82*
CCCCn1c(SCC(=O)OCC)nc2c1c(=O)[nH]c(=O)n2C	-9	3%	2%	-119*
COc1ccc(C(=O)c2sc3nc(C)cc(-c4cccs4)c3c2N)cc1OC	x	7%	-2%	-82*
COC(=O)c1sc(S(=O)(=O)NCC(=O)O)c(C(=O)OC)c1C	x	-14%	x	x
COC(=O)CC1C(=O)NCCN1C(=S)Nc1ccccc1 (stereo unspecified)	x	-6%	1%	90
CCC(C)OC(=O)C1=C(C)O[C@]23OC(N)=C(C#N)[C@]12C(=O)c1ccccc13 (stereo partly specified)	-20	26%	7%	-100*
Cc1cccc(C)c1OCC(=O)N1CC2(C)CC1CC(C)(C)C2 (stereo unspecified)	1	-7%[38.3 µM]	2%	21
O=C(N/C(=C/c1ccc(Br)cc1)C(=O)N1CCOCC1)c1cccs1	x	2%	x	x
